From PubChem BioAssay

The compounds below were run against Dickkopf-related protein 1 (Homo sapiens) (UniProt O94907) (assay: small molecules binding DKK1 protein – biochemical, small-molecule microarray, 635 nm fluorescence scan, primary screen (AID 1106;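 note: score merges emission near 667 nm with signal to noise over three replicate slides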)). Conditions: higher = more signal.
Sequence of Dickkopf-related protein 1 (Homo sapiens) (O94907 whole entry, looked up): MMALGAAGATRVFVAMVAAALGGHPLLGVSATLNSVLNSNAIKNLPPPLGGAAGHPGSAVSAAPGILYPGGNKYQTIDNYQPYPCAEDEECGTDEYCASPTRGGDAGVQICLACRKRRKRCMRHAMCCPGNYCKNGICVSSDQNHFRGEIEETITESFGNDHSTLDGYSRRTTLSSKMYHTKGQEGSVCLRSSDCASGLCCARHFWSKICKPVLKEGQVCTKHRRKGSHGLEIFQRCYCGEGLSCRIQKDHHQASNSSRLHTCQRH

Row | Structure (SMILES) | composite z-score
1 | CC1=C2[C@@H](CCc3ccccc3)OB(O)C[C@@H]2[C@@H]2C(=O)N(C)C(=O)[C@@H]2C1 | 0.521
2 | COc1cccc(C)c1NC(=O)O[C@H]1[C@H](OC(=O)Nc2ccc3c(c2)OCO3)[C@@H](OC(=O)Nc2ccc3c(c2)OCO3)[C@@H](OC)O[C@@H]1CO | 0.708
3 | CC(C)N1C(=O)c2ccccc2[C@@H](C(=O)NCCN2CCOCC2)[C@@H]1c1ccc(CO)cc1 | -1.19
4 | CCCCN1CC=CC23O[C@@H]4/C=C\CCCOC(=O)C4[C@H]2C(=O)N(CCO)[C@@H]3C1=O (stereo partly specified) | -1.58
5 | CCCNC(=O)[C@@]1(C)c2ccccc2C(=O)N(c2ccc(C)cn2)[C@H]1c1ccc(CO)cc1 | -0.126
6 | N#Cc1ccc(NN2C(C(O)c3ccc(Br)cc3)C=CC3C(=O)N(c4ccccc4)C(=O)C32)cc1 (stereo unspecified) | 0.316
7 | O=C(O)[C@@H]1[C@@H]2C(=O)N(c3ccccc3)C(=O)[C@@H]2C[C@@H]1Sc1ccccc1 | -1.19
8 | CCCNC(=O)[C@@H]1c2ccccc2C(=O)N(Cc2ccc(OC(F)(F)F)cc2)[C@H]1c1ccc(CO)cc1 | 0.0637
9 | COCCOC(=O)N1C(=O)[C@@]2(c3cc(C#CCCO)ccc31)[C@H](c1ccc(OCCO)cc1)N1[C@H](c3ccccc3)[C@H](c3ccccc3)OC(=O)[C@H]1[C@@H]2C(=O)Nc1nc2ccccc2s1 | 0.87
10 | CN(C)C(=O)[C@]1(CCC(=O)OC(C)(C)C)N=C(c2ccc(OCCCO)cc2)O[C@@H]1c1ccccc1CN=[N+]=[N-] | -0.396
11 | CCCC=C(CCC)[C@@H](NS(=O)(=O)c1ccc(C(F)(F)F)cc1)c1ccccc1 | -0.61
